Laboratory results from PubChem BioAssay (NCATS).
Inconclusive results are not listed. Calls of active or inactive are those of the source. Calls follow the shape of the dose curve; as a rule, active = well fitted inhibition curve with a large enough effect; inconclusive = small, poorly fitted or top-dose-only effect; inactive = flat fitted curve, though single readings scatter.

Assays:
Test in all cases: qHTS profiling for inhibitors of Plasmodium falciparum proliferation (AID 504749); also: nearly all actives have a fitted effect of over 60% in size
Settings in all cases: P. falciparum in erythrocytes, SYBR Green DNA, 72 h; series mostly up to 28.7 µM
CP305 = tested on: CP305
Outline: (§1)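 Readout was DNA-dye fluorescence from lysed cultures, ex 485/em 535 nm. Parasitized red cells had grown 72 h with compound; data scaled between 0.29 uM artemisinin and DMSO wells and corrected using vehicle-only plates.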

CP315 = tested on: CP315
Outline: as §1

CP325 = tested on: CP325
Outline: as §1

CP329 = tested on: CP329
Outline: as §1

CP335 = tested on: CP335
Outline: as §1

DFO2036 = tested on: DFO2036
Outline: as §1

DIV14 = tested on: DIV14
Outline: as §1

DIV17 = tested on: DIV17
Outline: as §1

DIV30 = tested on: DIV30
Outline: as §1

Dd2 = tested on: Dd2
Outline: as §1

Measured: Potency
Potency is read from the fitted curve at half-maximal effect.

NC(=O)C1c2ccccc2CCc2ccccc21
inactive: all assays above

CCN(CC)CCOc1ccccc1OC
inactive: all assays above

c1ccc2c(c1)Sc1ccccc1N2CCN1CCCC1
active: CP305 15.1 µM | CP315 12 µM | CP325 15.1 µM | CP329 15.1 µM | CP335 9.53 µM | DFO2036 10 µM | DIV14 6.01 µM | DIV17 6.75 µM | DIV30 12 µM | Dd2 5.62 µM

O=S(=O)(O)CCCS(=O)(=O)O
inactive: all assays above

COc1cc(S(C)=O)ccc1-c1nc2ncccc2[nH]1 (configuration not stated)
inactive: all assays above

NCC[C@H](O)C(=O)N[C@@H]1C[C@H](N)[C@@H](O[C@H]2O[C@H](CN)CC[C@H]2N)[C@H](O)[C@H]1O[C@H]1O[C@H](CO)[C@@H](O)[C@H](N)[C@H]1O
inactive: all assays above

NC(=S)N=Nc1ccc(NN=C(N)N)cc1
active: CP305 7.57 µM | CP315 8.49 µM | CP325 10.7 µM | CP329 7.57 µM | CP335 8.49 µM | DFO2036 5.01 µM | DIV14 6.01 µM | DIV17 7.57 µM | DIV30 9.53 µM | Dd2 2.51 µM

CCCCCCCCCCCCCCCCCC[N+](C)(C)CCC[Si](OC)(OC)OC
inactive: all assays above

CC1CCCCN1CCCOC(=O)c1ccccc1 (configuration not stated)
inactive: all assays above

CC(=O)[C@H]1CC[C@H]2[C@@H]3C=CC4=CC(=O)CC[C@@]4(C)[C@H]3CC[C@]12C
inactive: all assays above

CNC(=O)C[C@@H](N)C(=O)N[C@@H](C(=O)N[C@@H]1C(=O)N2[C@@H]1SC(C)(C)[C@@H]2C(=O)O)c1ccc(O)cc1
inactive: all assays above

CC1C(=O)CC2C3(C)CCC2(C(C)C(=O)O)C(=O)C13 (configuration not stated)
inactive: all assays above

COc1ccc(C(=O)CCC(=O)O)c2ccccc12
inactive: all assays above

C=Cc1ccc(S(=O)(=O)O)cc1
inactive: all assays above

CC(=O)Oc1cccc(C(=O)O)c1OC(C)=O
inactive: all assays above

S=C1SCN(Cc2ccccc2)CN1Cc1ccccc1
inactive: all assays above

CCCCC[C@H](O)/C=C/[C@@H]1[C@H]2C/C(=C/CCCC(=O)O)O[C@H]2C[C@H]1O
inactive: all assays above

O=[n+]1ccn([O-])c2ccccc21
inactive: all assays above

CCCCCCOC(=O)c1cccnc1
inactive: all assays above

C/C=C/C=C/C(=O)O
inactive: all assays above

O=C(O)/C=C/c1ccccc1
inactive: all assays above

CN1C(=O)C[C@@H](C(=O)N[C@@H](Cc2cnc[nH]2)C(=O)N2CCC[C@H]2C(N)=O)NC1=O
inactive: all assays above

C(=C\c1ccncc1)/c1ccccc1
inactive: all assays above

O=C(O)c1ccc(OCCn2ccnc2)cc1
inactive: all assays above

c1ccc2ccccc2c1
inactive: all assays above

CCCCCCCCCCCC(=O)N(CCO)CCO
inactive: all assays above

CCc1ccc(S(=O)(=O)O)cc1
inactive: all assays above

COc1cc2c(cc1OC)[C@@H](Cc1cc(OC)c(OC)c(OC)c1)[N+](C)(CCCOC(=O)CC/C=C/CCC(=O)OCCC[N+]1(C)CCc3cc(OC)c(OC)cc3[C@H]1Cc1cc(OC)c(OC)c(OC)c1)CC2 (some centres not stated)
inactive: all assays above

CC(C)[C@H](N)C(=O)OCC(CO)OCn1cnc2c(=O)[nH]c(N)nc21 (some centres not stated)
inactive: all assays above

Cc1ccc(C(C)(C)c2ccc(C)cc2)cc1
not listed: DIV14
inactive: all other assays above

O=C1c2ccccc2C(=O)C1c1ccc(Cl)cc1
inactive: all assays above

CCCCCc1ccc(C)cc1O
not listed: DIV14 | DIV17
inactive: all other assays above

CN(C)CCCSc1ccccc1NC(=O)/C=C/c1ccccc1
not listed: DIV14 | DIV17 | Dd2
inactive: all other assays above

O=C(OCc1ccccc1)c1ccc(O)cc1
not listed: DIV14
inactive: all other assays above

O=c1[nH]c(=O)n([C@H]2C[C@H](O)[C@@H](CO)O2)cc1/C=C/Br
inactive: all assays above

C=C(C)C1CC=C(C)CC1 (configuration not stated)
inactive: all assays above

COC(=O)CCC[N+](C)(C)C
not listed: DIV14
inactive: all other assays above

FC(F)OC(Cl)C(F)(F)F (configuration not stated)
not listed: DIV17
inactive: all other assays above

CN(C)C=Nc1c(I)cc(I)c(CCC(=O)O)c1I
inactive: all assays above

FC(F)(F)C(F)(F)C(F)(F)C(F)(F)C(F)(F)F
not listed: DIV14
inactive: all other assays above

CCCCCCCCCCCCCCCCCC(=O)OC[C@@H](O)[C@H]1OC[C@H](O)[C@H]1O
not listed: DIV14 | DIV30
inactive: all other assays above

CC(CCc1ccc(O)cc1)NCC(O)c1ccc(O)cc1 (configuration not stated)
not listed: DIV14
inactive: all other assays above

O=C1c2ccccc2CN2C(=O)c3ccccc3CN12
not listed: DIV17
inactive: all other assays above

CN[C@@H]1[C@H](O[C@H]2[C@H](O[C@H]3[C@H](O)[C@@H](O)[C@H](N=C(N)N)[C@@H](O)[C@@H]3N=C(N)N)O[C@@H](C)[C@]2(O)C=O)O[C@@H](CO)[C@H](O)[C@H]1O
inactive: all assays above

O=[N+]([O-])c1c(Cl)cccc1-c1c[nH]cc1Cl
not listed: DIV14
inactive: all other assays above

CC(C)=CCC/C(C)=C/C=C/C(C)=C/C=C/C(C)=C/C=C/C=C(C)/C=C/C=C(C)/C=C/C=C(\C)CCC=C(C)C
not listed: DIV14
inactive: all other assays above

COc1ccccc1N1CCN(CCCC(=O)c2ccc(F)cc2)CC1
not listed: DIV14 | DIV17
inactive: all other assays above
